# Measurements taken from PubChem BioAssay (NCATS).
# Results filed as inconclusive are left out. Entries that show only a call come without a potency. Values without a mark were called inactive. The source made the active and inactive calls. Calls follow the shape of the dose curve; as a rule, active = well fitted curve in the direction sought with a large enough effect; inconclusive = small, poorly fitted or top-dose-only effect, or another doubt; inactive = no such curve, though single readings can be large; an effect the other way counts as inactive or inconclusive.
# Columns and labels:
# [1] = target: Rap guanine nucleotide exchange factor 3 (Homo sapiens) (UniProt O95398); assay: Confirmatory qHTS for antagonist of cAMP-regulated guanine nucleotide exchange factor 3 (EPAC1) (AID 1645880); details: EPAC1 Rap1B-BODIPY-GDP exchange, fluorescence; series mostly up to 115 µM; also: nearly all actives have a fitted effect of over 55% in size; also: potency is read from the fitted curve at half-maximal effect
# Rap guanine nucleotide exchange factor 3 (Homo sapiens), sequence (O95398 whole entry, looked up): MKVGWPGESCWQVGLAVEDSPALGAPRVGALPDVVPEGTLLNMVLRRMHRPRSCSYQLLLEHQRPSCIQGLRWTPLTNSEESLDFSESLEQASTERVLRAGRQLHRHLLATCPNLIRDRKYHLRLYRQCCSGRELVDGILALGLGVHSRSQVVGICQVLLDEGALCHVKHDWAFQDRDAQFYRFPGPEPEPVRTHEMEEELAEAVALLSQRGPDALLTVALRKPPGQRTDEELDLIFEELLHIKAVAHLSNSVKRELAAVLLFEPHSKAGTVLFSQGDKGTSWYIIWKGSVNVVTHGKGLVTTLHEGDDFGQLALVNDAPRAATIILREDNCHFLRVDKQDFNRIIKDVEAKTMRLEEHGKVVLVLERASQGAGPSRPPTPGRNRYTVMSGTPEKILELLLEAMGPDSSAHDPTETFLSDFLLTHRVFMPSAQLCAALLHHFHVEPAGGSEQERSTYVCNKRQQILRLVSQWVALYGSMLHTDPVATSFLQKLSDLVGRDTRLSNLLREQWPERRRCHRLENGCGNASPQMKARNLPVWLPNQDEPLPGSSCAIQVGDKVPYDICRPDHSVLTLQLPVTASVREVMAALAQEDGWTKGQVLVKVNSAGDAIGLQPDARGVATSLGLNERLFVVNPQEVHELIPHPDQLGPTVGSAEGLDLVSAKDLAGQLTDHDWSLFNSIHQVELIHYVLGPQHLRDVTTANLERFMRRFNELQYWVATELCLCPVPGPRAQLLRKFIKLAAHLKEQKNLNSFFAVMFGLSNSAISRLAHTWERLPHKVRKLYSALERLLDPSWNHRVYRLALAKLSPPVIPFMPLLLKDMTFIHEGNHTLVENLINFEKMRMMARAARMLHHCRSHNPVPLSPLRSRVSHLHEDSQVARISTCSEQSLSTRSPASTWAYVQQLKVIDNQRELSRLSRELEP
# In short: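 Released BODIPY-GDP fluoresces less than Rap1-bound BODIPY-GDP; the signal is followed at 480/540 nm at 5-min intervals over 30 min, after 5 min at room temperature. Reactions contain 100 nM EPAC1, 250 nM RAP1B-BODIPY-GDP and 50 uM GDP; results are normalized to ATA and DMSO.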
# [2] = target: Rap guanine nucleotide exchange factor 3 (Homo sapiens) (UniProt O95398); assay: Confirmatory qHTS for agonist of cAMP-regulated guanine nucleotide exchange factor 3 (EPAC1) (AID 1645881); details: EPAC1 Rap1B BODIPY-GDP exchange fluorescence; series mostly up to 154 µM; also: nearly all actives have a fitted effect of over 75% in size; also: potency is read from the fitted curve at half-maximal effect;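 as to activation: EPAC1 catalysed release of BODIPY-GDP from Rap1B seen as fluorescence loss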
# [3] = target: Rap guanine nucleotide exchange factor 4 (Homo sapiens) (UniProt Q8WZA2); assay: Confirmatory qHTS for agonist of cAMP-regulated guanine nucleotide exchange factor 4 (EPAC2) (AID 1645884); details: EPAC2 GEF activity, Rap1B-BODIPY-GDP fluorescence; series mostly up to 154 µM;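 also: nucleotide exchange releases bodipy-GDP from Rap1 and this lowers its fluorescence; nearly all actives have a fitted effect of over 65% in size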; also: potency is read from the fitted curve at half-maximal effect
# Rap guanine nucleotide exchange factor 4 (Homo sapiens), sequence (Q8WZA2 whole entry, looked up): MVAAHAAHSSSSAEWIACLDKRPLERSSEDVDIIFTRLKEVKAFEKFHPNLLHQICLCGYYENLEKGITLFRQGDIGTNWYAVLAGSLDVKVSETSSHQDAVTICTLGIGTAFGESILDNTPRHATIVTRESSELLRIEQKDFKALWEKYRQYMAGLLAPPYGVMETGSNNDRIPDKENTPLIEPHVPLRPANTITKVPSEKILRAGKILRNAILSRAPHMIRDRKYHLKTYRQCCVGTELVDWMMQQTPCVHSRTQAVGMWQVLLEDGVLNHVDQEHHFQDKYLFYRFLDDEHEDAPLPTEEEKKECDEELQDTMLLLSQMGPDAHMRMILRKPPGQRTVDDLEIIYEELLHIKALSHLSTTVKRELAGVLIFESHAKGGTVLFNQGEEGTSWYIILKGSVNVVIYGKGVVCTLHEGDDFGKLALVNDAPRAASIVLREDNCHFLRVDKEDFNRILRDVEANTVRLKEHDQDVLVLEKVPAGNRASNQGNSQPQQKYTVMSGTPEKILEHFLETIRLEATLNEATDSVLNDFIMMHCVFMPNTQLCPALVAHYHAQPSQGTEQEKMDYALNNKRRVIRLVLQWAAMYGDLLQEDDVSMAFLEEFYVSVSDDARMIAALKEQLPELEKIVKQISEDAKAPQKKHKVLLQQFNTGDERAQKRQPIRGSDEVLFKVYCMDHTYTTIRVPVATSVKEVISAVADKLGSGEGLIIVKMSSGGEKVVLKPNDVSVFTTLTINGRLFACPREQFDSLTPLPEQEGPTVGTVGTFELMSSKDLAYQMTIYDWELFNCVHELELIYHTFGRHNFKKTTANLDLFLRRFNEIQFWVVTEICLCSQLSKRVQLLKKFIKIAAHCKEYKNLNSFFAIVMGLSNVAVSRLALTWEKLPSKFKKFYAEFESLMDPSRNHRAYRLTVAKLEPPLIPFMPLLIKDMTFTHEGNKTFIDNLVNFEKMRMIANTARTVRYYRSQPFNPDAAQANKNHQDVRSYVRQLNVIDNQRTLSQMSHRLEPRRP
# [4] = target: Rap guanine nucleotide exchange factor 4 (Homo sapiens) (UniProt Q8WZA2); assay: Confirmatory qHTS for antagonist of cAMP-regulated guanine nucleotide exchange factor 4 (EPAC2) (AID 1645885); details: EPAC2 Rap1B-BODIPY-GDP exchange fluorescence, biochemical; series mostly up to 12.7 µM; also: nearly all actives have a fitted effect of over 25% in size; also: potency is read from the fitted curve at half-maximal effect
# [5] = target: Rap guanine nucleotide exchange factor 3 (Homo sapiens) (UniProt O95398); assay: Counterscreen qHTS for antagonist of cAMP-regulated guanine nucleotide exchange factor 3 (EPAC1) (AID 1645888); details: Rap1B-BODIPY-GDP nucleotide exchange, fluorescence; series mostly up to 154 µM
# In short: (§1)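 Measured: fluorescence of BODIPY-GDP bound to Rap1B, which falls as exchange proceeds. Conditions include 50 uM competing GDP, 5 and 30 min reads, and a later cAMP challenge for antagonist detection.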
# [6] = target: Rap guanine nucleotide exchange factor 3 (Homo sapiens) (UniProt O95398); assay: Counterscreen qHTS for agonist of cAMP-regulated guanine nucleotide exchange factor 3 (EPAC1) (AID 1645889); details: EPAC1 Rap1B-BODIPY-GDP exchange, fluorescence; series mostly up to 154 µM; also: nearly all actives have a fitted effect of over 40% in size; also: potency is read from the fitted curve at half-maximal effect
# In short: as §1
Structure (SMILES),Potency [1],Potency [2],activation [3],Potency [4],"activity change, negative = inhibition [5]",activation [6],Potency [3],Potency [5],Potency [6],outcome [4]
COc1ccccc1NC(=O)C(C)OC(=O)COc1cccc2c1OC(C)(C)C2 (stereo not given),inactive,inactive,"2.07% [at 17.1 µM, percent relative to cAMP agonist control]",inactive,-14.5% [at 30.8 µM],7.64% [at 30.8 µM],–,–,–,–
Cc1ccc(NC(=O)c2ccc(CN3CC(=O)N4CCCCC4C3=O)cc2)c(C)c1 (stereo not given),inactive,inactive,–,inactive,–,–,inactive,inactive,inactive,–
CCC(C(=O)OC)n1c(-c2ccccc2)nc2ccccc2c1=O (stereo not given),inactive,inactive,–,19 µM (active),–,–,inactive,inactive,inactive,–
CCOC(=O)N(C)c1c(CC)nc2c(OCc3ccc(OC(F)F)cc3)cccn12,inactive,inactive,–,inactive,–,–,inactive,inactive,inactive,–
COC(=O)CSc1nc(C)cc(Oc2ccccc2)n1,inactive,inactive,–,inactive,–,–,inactive,inactive,inactive,–
COc1cccc2c(N/N=C/c3ccco3)cc(C)nc12,inactive,inactive,–,inactive,–,–,inactive,inactive,inactive,–
COC(=O)c1scc(C#N)c1N/N=C(\C#N)S(=O)(=O)c1ccc(Cl)cc1,47.8 µM (active),inactive,–,inactive,–,–,inactive,inactive,inactive,–
CCCCN1C(=O)C(O)(c2c[nH]c3ccccc23)c2cc(Br)ccc21 (stereo not given),inactive,inactive,–,inactive,–,–,inactive,inactive,inactive,–
CC(C)Cc1csc(NC(=O)c2ccc(F)cc2)c1C(=O)O,inactive,inactive,–,inactive,–,–,inactive,inactive,inactive,–
Nc1c(C(=O)c2ccccc2)sc2nsc(SCCN3CCOCC3)c12,inactive,inactive,–,inactive,–,–,inactive,inactive,inactive,–
O=C(COC(=O)c1ccc2c(c1)OCO2)NC1CCS(=O)(=O)C1 (stereo not given),inactive,inactive,–,inactive,–,–,inactive,inactive,inactive,–
COc1ccc(C(=O)Nc2cccc(/C=C(\CCC(=O)O)c3nc4ccccc4s3)c2)cc1,21.3 µM (active),inactive,–,inactive,–,–,inactive,inactive,inactive,–
CC(C)(C)c1cc(-c2csc(Nc3ccccc3)[n+]2Cc2ccc(C(=O)O)cc2)cc(C(C)(C)C)c1O,67.5 µM (active),inactive,–,84.9 µM (active),–,–,inactive,inactive,inactive,–
CC(=O)N1CCN(C(=O)COc2ccc(Br)cc2)CC1,inactive,inactive,–,inactive,–,–,inactive,inactive,inactive,–
NNC(=O)c1cccc(COCC(F)(F)C(F)F)c1,inactive,inactive,–,inactive,–,–,inactive,inactive,inactive,–
COc1ccccc1C1SCCN1S(C)(=O)=O (stereo not given),inactive,inactive,–,inactive,–,–,inactive,inactive,inactive,–
c1ccc(-c2nc(C3CCCCC3)c3ccccc3n2)cc1,inactive,inactive,"3.01% [at 17.1 µM, percent relative to cAMP agonist control]",inactive,-1.41% [at 30.8 µM],34% [at 30.8 µM],–,–,–,–
O=C(Cn1nnc2sc(-c3ccccc3)cc2c1=O)Nc1cccc(C(F)(F)F)c1,inactive,inactive,–,inactive,–,–,inactive,inactive,inactive,–
Cc1ccc(S(=O)(=O)NCCC(=O)N2CC(C)OC(C)C2)cc1 (stereo not given),inactive,inactive,–,inactive,–,–,inactive,inactive,inactive,–
O=S(=O)(Nc1nccs1)c1ccc(NCc2cc(Br)cc(Br)c2O)cc1,56.2 µM (active),inactive,"-0.584% [at 17.1 µM, percent relative to cAMP agonist control]",1.51 µM (active),9.07% [at 30.8 µM],31.2% [at 30.8 µM],–,–,–,–
CCC(=O)N1c2nc(C(C)C)nn2C2(CCCCC2)[C@@H]2CCCC[C@@H]21,inactive,inactive,–,–,–,–,inactive,inactive,inactive,inactive [at 12.7 µM]
O=C(OCc1c(-c2ccccc2)ncc2ccccc12)c1ccccc1C(F)(F)F,inactive,inactive,–,inactive,–,–,inactive,inactive,inactive,–
COc1ccc(OC)c(NC(=O)Cc2c(C(=O)O)n(C)c3ccc(C)cc23)c1,inactive,inactive,–,inactive,–,–,inactive,inactive,inactive,–
CCN1C/C(=C/c2ccc(N3CCOCC3)cc2)C(=O)/C(=C/c2ccc(N3CCOCC3)cc2)C1,inactive,100 µM (active),–,67.5 µM (active),–,–,100 µM (active),inactive,39.8 µM (active),–
Cn1cc(C(C[N+](=O)[O-])c2ccccc2)c2ccccc21 (stereo not given),inactive,inactive,"0.148% [at 17.1 µM, percent relative to cAMP agonist control]",inactive,-4.06% [at 30.8 µM],13.8% [at 30.8 µM],–,–,–,–
O=C(COc1ccccc1Cl)Nc1cccc(S(=O)(=O)NC2=NCCCCC2)c1,inactive,inactive,–,inactive,–,–,inactive,inactive,inactive,–
Cc1cc2nc3c(=O)n(CCc4ccccc4)c(=O)[nH]c3nc2cc1N,12.6 µM (active),inactive,"3.45% [at 17.1 µM, percent relative to cAMP agonist control]",inactive,-6.16% [at 30.8 µM],15.2% [at 30.8 µM],–,–,–,–
COc1ccc(N2CCN(C(=O)COC(=O)COc3cc(C)cc(C)c3)CC2)cc1,inactive,inactive,"0.676% [at 17.1 µM, percent relative to cAMP agonist control]",inactive,-19.2% [at 30.8 µM],-0.0753% [at 30.8 µM],–,–,–,–
CCn1c2ccccc2c2nnc(SCC(=O)N(C)C3CCS(=O)(=O)C3)nc21 (stereo not given),inactive,inactive,"3.11% [at 17.1 µM, percent relative to cAMP agonist control]",inactive,5.48% [at 30.8 µM],4.22% [at 30.8 µM],–,–,–,–
CCOC(=O)C1CCCN(c2c(NCCN3CCCCC3C)c(=O)c2=O)C1 (stereo not given),inactive,inactive,–,inactive,–,–,inactive,inactive,inactive,–
